About 120 (0.17%) of roughly 70,000 compounds were called active. Rule as the data show it: active = inhibition above about 34%; inconclusive = no clear call, values can overlap the other calls; inactive = below about 11%. What follows is part of a selection rich in actives, with near analogues and random picks from the rest.
Target: Isocitrate dehydrogenase [NADP] cytoplasmic (Homo sapiens) (UniProt O75874)
Assay: PubChem AID 624101;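 also: 0% = DMSO and 100% = no enzyme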
Details: IDH1 R132H reductase, diaphorase/resazurin fluorescence, 60 min; at 10 µM; active compounds read high

Sequence of Isocitrate dehydrogenase [NADP] cytoplasmic (Homo sapiens) (O75874 whole entry R132H): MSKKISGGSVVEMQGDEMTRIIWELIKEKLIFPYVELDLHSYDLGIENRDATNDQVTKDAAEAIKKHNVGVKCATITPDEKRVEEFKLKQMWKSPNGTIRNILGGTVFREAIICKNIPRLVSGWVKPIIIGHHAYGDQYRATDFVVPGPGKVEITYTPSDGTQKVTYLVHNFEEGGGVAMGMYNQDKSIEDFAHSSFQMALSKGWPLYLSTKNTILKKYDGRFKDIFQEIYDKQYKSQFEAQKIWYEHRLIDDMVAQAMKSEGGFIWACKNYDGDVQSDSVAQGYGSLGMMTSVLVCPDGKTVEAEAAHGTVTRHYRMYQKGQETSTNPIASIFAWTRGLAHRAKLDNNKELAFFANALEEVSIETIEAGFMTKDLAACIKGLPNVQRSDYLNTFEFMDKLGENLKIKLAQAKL

Structure (SMILES) | inhibition
O=C(N[C@H]1CC[C@@H](CCNS(=O)(=O)c2cccc(Cl)c2)O[C@@H]1CO)c1ccccc1 | -0.277% (inactive)
CO[C@@H]1CN(C)C(=O)c2cc(NC(=O)C3CC3)ccc2OC[C@H](C)N(C(=O)CN2CCOCC2)C[C@@H]1C | 0.377% (inactive)
CO[C@@H]1CN(C)C(=O)c2ccc(NC(=O)C3CCCCC3)cc2OC[C@@H](C)N(Cc2nccs2)C[C@@H]1C | 0.03% (inactive)
CO[C@H]1CN(C)C(=O)c2ccc(NC(=O)c3cc(C)on3)cc2OC[C@H](C)N(C)C[C@H]1C | 0.444% (inactive)
CCC(=O)N(C)C[C@@H]1Oc2cc(C#CC(C)(C)O)ccc2S(=O)(=O)N([C@@H](C)CO)C[C@@H]1C | -1.91% (inactive)
O=C(N[C@@H]1CC[C@@H](CCNS(=O)(=O)c2ccccc2Cl)O[C@@H]1CO)c1ccccc1 | -0.485% (inactive)
O=C(C[C@H]1C=C[C@H](NC(=O)CC2CC2)[C@H](CO)O1)NCc1ccc(Cl)cc1 | -0.172% (inactive)
C[C@@H]1CN([C@H](C)CO)S(=O)(=O)c2ccc(C3=CCCC3)cc2O[C@H]1CN(C)C(=O)c1ccccc1 | 1.4% (inactive)
CO[C@@H](CN(C)S(=O)(=O)c1ccccc1)[C@@H](C)CN(Cc1ccccc1Cl)[C@H](C)CO | -0.567% (inactive)
O=C(O)C[C@@H]1C[C@@H]2c3cc(NC(=O)NC4CCCC4)ccc3O[C@@H]2[C@H](CO)O1 | -0.0525% (inactive)
Cc1ccc(-c2ccc3c(c2)O[C@@H](CN(C)C(=O)CC2CC2)[C@@H](C)CN([C@@H](C)CO)S3(=O)=O)cc1 | -0.129% (inactive)
Cc1ccc(S(=O)(=O)NCC[C@@H]2CC[C@H](NC(=O)c3ccccn3)[C@H](CO)O2)cc1 | -0.387% (inactive)
CO[C@H]1CN(C)C(=O)c2cc(NC(C)=O)ccc2OC[C@H](C)N(C(=O)C2CC2)C[C@H]1C | -0.354% (inactive)
CN1CCN(C(=O)C[C@H]2C[C@@H]3c4cc(NC(=O)NC5CCCC5)ccc4O[C@@H]3[C@@H](CO)O2)CC1 | 0.0955% (inactive)
CO[C@H]1CN(C)C(=O)c2cc(NS(C)(=O)=O)ccc2OC[C@H](C)N(C(=O)C2CCCC2)C[C@H]1C | 0.272% (inactive)
COc1ccccc1-c1cnc2c(c1)C(=O)N([C@@H](C)CO)C[C@H](C)[C@@H](CN(C)C(C)=O)O2 | -1.01% (inactive)
CCC(=O)N(C)C[C@@H]1Oc2ncc(-c3ccccc3OC)cc2C(=O)N([C@@H](C)CO)C[C@@H]1C | -0.321% (inactive)
O=C(C[C@@H]1C[C@@H]2c3cc(NC(=O)C4CCOCC4)ccc3O[C@@H]2[C@H](CO)O1)NCc1ccncc1 | -0.106% (inactive)
CO[C@@H]1CN(C)C(=O)c2ccc(NS(=O)(=O)c3cccc(Cl)c3)cc2OC[C@H](C)NC[C@H]1C | -0.827% (inactive)
COc1ccccc1-c1cn(CC[C@H]2CC[C@H](NC(=O)Cc3ccccn3)[C@H](CO)O2)nn1 | 0.087% (inactive)
CN(C)CCCNC(=O)C[C@@H]1C=C[C@H](NC(=O)c2ccccc2F)[C@H](CO)O1 | 0.626% (inactive)
O=C(C[C@H]1C[C@@H]2c3cc(NC(=O)CC4CC4)ccc3O[C@@H]2[C@H](CO)O1)NCc1cccnc1 | -0.193% (inactive)

Structure (SMILES) | inhibition
O=C(C[C@H]1CC[C@@H](NC(=O)Nc2ccc(F)cc2)[C@@H](CO)O1)NCCN1CCCC1 | -0.0445% (inactive)
CN(C)C(=O)C[C@@H]1C=C[C@H](NC(=O)Nc2cccc(F)c2)[C@H](CO)O1 | 0.0155% (inactive)
Cc1ccc(S(=O)(=O)N[C@H]2C=C[C@@H](CC(=O)NCCc3ccncc3)O[C@@H]2CO)cc1 | -0.308% (inactive)
O=C(N[C@H]1CC[C@@H](CCNS(=O)(=O)c2ccc(F)cc2)O[C@@H]1CO)c1ccccn1 | 0.234% (inactive)
CN(C)C(=O)C[C@@H]1C[C@@H]2c3cc(NC(=O)c4ccc5c(c4)OCO5)ccc3O[C@@H]2[C@H](CO)O1 | -0.927% (inactive)
C[C@@H]1CN([C@H](C)CO)C(=O)c2cc(Br)cnc2O[C@@H]1CN(C)C(=O)Nc1ccc(F)cc1 | 0.064% (inactive)
CCC(=O)Nc1ccc2c(c1)C(=O)N(C)C[C@@H](OC)[C@H](C)CN(Cc1ccccc1C(=O)O)[C@@H](C)CO2 | -0.502% (inactive)
O=C(Nc1ccccc1F)N[C@@H]1CC[C@H](CC(=O)N2CCCCC2)O[C@H]1CO | 0.211% (inactive)
O=C(Nc1ccc2c(c1)[C@@H]1C[C@H](CC(=O)N3CCOCC3)O[C@@H](CO)[C@@H]1O2)C1CCOCC1 | -1% (inactive)
O=C(C[C@@H]1C[C@@H]2c3cc(NC(=O)Cc4ccncc4)ccc3O[C@@H]2[C@H](CO)O1)NCc1cccc(F)c1 | 0% (inactive)
O=C(C[C@@H]1C[C@H]2c3cc(NC(=O)C4CCOCC4)ccc3O[C@H]2[C@@H](CO)O1)NCCN1CCCCC1 | -0.003% (inactive)
C[C@@H]1CN([C@@H](C)CO)C(=O)Cc2cc(NC(=O)CCCCCC(=O)Nc3ccccc3N)ccc2O[C@H]1CN(C)C(=O)Nc1ccc(C(F)(F)F)cc1 | 0.304% (inactive)
O=C(NCC[C@H]1CC[C@H](NC(=O)C2CC2)[C@@H](CO)O1)c1cc(Cl)cc(Cl)c1 | -0.0835% (inactive)
O=C(C[C@@H]1CC[C@H](NS(=O)(=O)c2cccc(F)c2)[C@H](CO)O1)N1CCCCC1 | 0.0905% (inactive)
CC(C)NC(=O)N[C@H]1CC[C@H](CC(=O)NC2Cc3ccccc3C2)O[C@H]1CO | 0.112% (inactive)
COc1ccc(CNC(=O)C[C@@H]2CC[C@H](NC(=O)c3cccc(F)c3)[C@H](CO)O2)cc1 | 0.0345% (inactive)
CC(C)CC#Cc1ccc2c(c1)O[C@@H](CN(C)C(=O)c1ccccn1)[C@@H](C)CN([C@H](C)CO)S2(=O)=O | -2.87% (inactive)
CO[C@H]1CN(C)C(=O)c2cc(NS(=O)(=O)c3ccccc3)ccc2OC[C@H](C)N(C(=O)NC(C)C)C[C@@H]1C | 0.066% (inactive)
O=C(N[C@@H]1CC[C@H](CCn2cc(C3CC3)nn2)O[C@H]1CO)c1cccnc1 | 0.0945% (inactive)
CCCc1cn(CC[C@@H]2CC[C@@H](NS(=O)(=O)c3ccccc3Cl)[C@@H](CO)O2)nn1 | -0.18% (inactive)
C[C@@H]1CN([C@H](C)CO)S(=O)(=O)c2ccc(C#CCC3CCCC3)cc2O[C@H]1CN(C)Cc1ccc(C(=O)O)cc1 | 45.9% (active)
COCC(=O)Nc1ccc2c(c1)OC[C@H](C)N(C(=O)c1cnccn1)C[C@@H](C)[C@H](OC)CN(C)C2=O | 0.439% (inactive)

Structure (SMILES) | inhibition
O=C(C[C@@H]1C=C[C@H](NC(=O)c2ccc3c(c2)OCO3)[C@H](CO)O1)NCc1ccc(Oc2ccccc2)cc1 | -0.347% (inactive)
CO[C@H]1CN(C)C(=O)c2ccc(NC(=O)Nc3ccc4c(c3)OCO4)cc2OC[C@H](C)NC[C@H]1C | -0.152% (inactive)
Cc1noc(C)c1C(=O)N(C)C[C@H]1OCc2ccccc2-c2c(n(C)c3ccccc23)C(=O)N([C@@H](C)CO)C[C@H]1C | -2% (inactive)
C[C@@H]1CN([C@@H](C)CO)C(=O)c2cc(-c3ccccc3F)cnc2O[C@H]1CN(C)C(=O)C1CC1 | 0.564% (inactive)
CO[C@@H]1CN(C)C(=O)c2ccc(NS(C)(=O)=O)cc2OC[C@H](C)N(C(=O)C2CC2)C[C@H]1C | -0.15% (inactive)
CO[C@H]1CN(C)C(=O)c2ccc(NC(=O)NC(C)C)cc2OC[C@H](C)N(Cc2cncnc2)C[C@@H]1C | 0.214% (inactive)
O=C(N[C@H]1C=C[C@@H](CC(=O)N2CCCCC2)O[C@@H]1CO)c1ccc2c(c1)OCO2 | -0.0205% (inactive)
C[C@@H]1CN([C@H](C)CO)C(=O)c2cc(C#CC3CC3)cnc2O[C@@H]1CN(C)Cc1cccc(C(=O)O)c1 | -0.167% (inactive)
COCC(=O)N(C)C[C@H]1Oc2cc(C#CC3CCCC3)ccc2S(=O)(=O)N([C@H](C)CO)C[C@@H]1C | -1.42% (inactive)
COCC(=O)Nc1ccc2c(c1)C(=O)N(C)C[C@@H](OC)[C@@H](C)CN(C(=O)c1ccccc1)[C@@H](C)CO2 | 0.0325% (inactive)
C[C@@H]1CN([C@@H](C)CO)S(=O)(=O)c2ccc(C#CCC3CCCC3)cc2O[C@H]1CN(C)Cc1ccc(C(=O)O)cc1 | 0.74% (inactive)
CO[C@@H]1CN(C)C(=O)c2ccc(NC(=O)Nc3ccccc3)cc2OC[C@@H](C)N(C(=O)Nc2c(C)noc2C)C[C@@H]1C | -0.183% (inactive)
O=S(=O)(N[C@@H]1CC[C@H](CCn2cc(C3(O)CCCC3)nn2)O[C@@H]1CO)c1ccc(Cl)cc1 | 0.461% (inactive)
O=C(NCC[C@H]1CC[C@@H](NC(=O)c2cnccn2)[C@H](CO)O1)Nc1ccc(Cl)cc1 | -0.362% (inactive)
CN(C)CCCNC(=O)C[C@@H]1C=C[C@H](NC(=O)Cc2cccnc2)[C@H](CO)O1 | 0.394% (inactive)
Cc1ccc(S(=O)(=O)NCC[C@@H]2CC[C@H](NC(=O)CC3CC3)[C@H](CO)O2)cc1 | -0.044% (inactive)
COc1cccc(CNC(=O)c2cc3c(c(-c4cccc(-c5ccc(C#N)cc5)c4)n2)[C@@H](CCO)N([S@](=O)C(C)(C)C)C3)c1 | 0.432% (inactive)
CCC(=O)N(C)C[C@H]1Oc2cc(C#CCC(C)C)ccc2S(=O)(=O)N([C@H](C)CO)C[C@H]1C | -0.831% (inactive)
CCC(=O)Nc1ccc2c(c1)C(=O)N(C)C[C@H](OC)[C@H](C)CN(C(=O)C1CCC1)[C@@H](C)CO2 | 0.203% (inactive)
C/C=C/c1cnc2c(c1)C(=O)N([C@H](C)CO)C[C@H](C)[C@H](CN(C)C(=O)c1cccc(F)c1)O2 | 0.473% (inactive)
O=C(NCc1cccnc1)c1cnn2c(C(F)F)cc(-c3ccccc3)nc12 | -0.254% (inactive)

From PubChem BioAssay AID624101 (Broad Institute, 2012)
